# From PubChem BioAssay AID463173 (ICCB-Longwood Screening Facility, Harvard Medical School, 2010)
# The whole screen tested about 52,000 compounds, of which about 1,700 (3.3%) were called active. The list comes from a sample in which actives are over-represented; it also holds similar structures and randomly drawn compounds. Unmarked numbers belong to inactive results. No stated cut-off is given here; in the data, active means survival mostly below about 52% (no sharp cut-off); inactive means mostly above about 56%.
# Test system: Wild type
# Assay: S. aureus survival, RN4220 and DeltatarO strains – OD600, teichoic acid synthesis inhibitors, primary screen (AID 463173)
# Settings: S. aureus RN4220 wild type/DeltatarO growth, OD600, 18 h, stronger effect = lower value, screened at 18.75 µg/mL (by protocol)
row,SMILES,survival
1,COc1ccc(CN(CCN)C2CC(C)N(C)CC2C)cc1 (stereo unspecified),105%
2,COCc1nc2ccccc2n1Cc1cccc(C)c1,81%
3,Cc1c(CCC(=O)N2CCCCC2)c(=O)oc2cc3occ(C(C)(C)C)c3cc12,74%
4,CCOc1ccc(NC(=O)c2sc3nc4c(c(-c5ccc(OC)cc5)c3c2N)C(=O)CC(C)(C)C4)cc1,69%
5,Cc1cccc2nc(-c3ccccn3)c(Nc3ccccc3)n12,21% (active)
6,O=C(/C=C/c1ccco1)OCCN1CCOCC1,92%
7,CCOC(=O)N1CCN(C(=O)c2c(C)nn(-c3cccc(C)c3)c2-n2cccc2)CC1,-3% (active)
8,CCOC(=O)C1CCN(c2ncnc3c2nnn3C)CC1,10% (active)
9,CC(=O)N1CCc2c(sc3c2c(=O)n(-c2cc(Cl)ccc2C)c(=O)n3C)C1,119%
10,COc1cc(CNC(=O)c2cnc3c(-c4cccc(C)c4)c(C)nn3c2C)cc(OC)c1OC,74%
11,Cc1ccc2nc(SCc3nc(-c4ccccc4C)no3)[nH]c2c1,27%
12,CCCCn1c(COc2cccc(OC)c2)nc2ccccc21,88%
13,Cc1c(Cl)cccc1NC(=O)Cn1cnc2nc3c(cc2c1=O)CCCC3,131%
14,CCCC(=O)N1CCN(c2nc3c(OC)ccc(C)c3s2)CC1,14% (active)
15,CCOCCCNC(=O)C(c1ccc(OC)cc1)N(Cc1ccc2c(c1)OCO2)C(=O)c1ccc(NC(C)=O)cc1 (stereo unspecified),69%
16,O=C1CC(c2nnc(Cc3cccc(Cl)c3)o2)CN1c1ccccc1 (stereo unspecified),113%
17,COCCCn1c(SCC(=O)NCc2ccccc2)nc2c(sc3ccccc32)c1=O,72%
18,CCn1cc(C(=O)N2CCN(c3cc(Cl)ccc3C)CC2)c(=O)c2cc(S(=O)(=O)N3CCOCC3)ccc21,86%
19,Cn1c(=O)c2c(-c3ccc(Cl)cc3)ccnc2n(C)c1=O,68%
20,CCOc1ccc(N(C)C(=O)C2CCN(S(=O)(=O)c3c(C)noc3/C=C/c3ccc(C)cc3)CC2)cc1,153%
21,COC(=O)c1ccc(NC(=O)C(=O)NCCc2csc3nc(-c4ccccc4F)nn23)cc1,60%
22,COc1ccc(CNC(=O)c2cc3sccc3n2C)cc1,67%

row,SMILES,survival
1,CC(=O)N1CCC2(CC1)OC(=O)C(C)=C2C(=O)NCc1ccccc1Cl,70%
2,Cc1ccccc1-c1noc(CSc2nc(-c3ccc(F)cc3)cc(=O)[nH]2)n1,10% (active)
3,O=[N+]([O-])c1ccc(S(=O)(=O)N2CCn3cccc3C2c2ccccc2F)cc1 (stereo unspecified),132%
4,COc1ccc(Cl)cc1NC(=O)C(C)N1Cc2ccccc2C1=O (stereo unspecified),85%
5,CC1CCN(C(=O)c2cc(-c3ccc(Cl)cc3)on2)CC1,85%
6,Cc1cccc(NC(=O)c2sc3nc4c(cc3c2N)CCCCCC4)c1C,121%
7,COC(=O)c1c(NC(=O)COc2cccc(C(F)(F)F)c2)sc2c1CCCC2,72%
8,Cc1ccc(C)c(NC(=O)Nc2cccc(-c3cn4cccnc4n3)c2)c1,71%
9,Cc1ccc(C(Nc2ccccn2)c2ccc3cccnc3c2O)cc1 (stereo unspecified),6% (active)
10,Cc1ccccc1Nc1nc(N)c(C(=O)c2ccccc2Cl)s1,101%
11,CCOC(=O)c1c(C)[nH]c(C)c1S(=O)(=O)NCC(=O)Nc1cc(C)ccc1OC,75%
12,O=c1[nH]c2ccc(N=Cc3ccccc3C(F)(F)F)cc2[nH]1,116%
13,O=C(COCc1cc(-c2cccs2)on1)N1CCN(c2ccc(F)cc2)CC1,73%
14,CCOC(=O)c1noc2ncnc(N3CCN(c4cccc(Cl)c4)CC3)c12,75%
15,Cc1nc2ccccn2c(=O)c1NC(=O)c1ccc(F)c(F)c1,80%
16,Cn1cnc2c(=O)oc3ccc(S(=O)(=O)N4CCN(c5ccccc5)CC4)cc3c21,87%
17,COc1ccc(NC(=O)c2c(NC(=O)COc3ccccc3)sc3c2CCC(C(C)(C)C)C3)cc1 (stereo unspecified),77%
18,Cc1cn(C)c(CC(=O)NCc2ccccc2)c1C(=O)O,80%
19,Cc1cn(C)c(CC(=O)N2CCN(c3cccc(Cl)c3)CC2)c1C(=O)O,78%
20,Cc1ccn2c(Nc3ccccc3C)c(-c3ccccn3)nc2c1,24% (active)
21,Cc1nc2nc(SCC(=O)NCCc3ccc(Cl)cc3)nn2c(C)c1Cc1ccccc1Cl,80%
22,Cc1cccc(Cc2c(C)nc3nc(SCc4ccccc4F)nn3c2C)c1,91%

row,SMILES,survival
1,COCCNC(=O)CSc1nc(-c2ccc(C)cc2)nc2c1c(=O)n(C)c(=O)n2C,77%
2,O=C(CSc1nc(=O)[nH]c2c1CCCC2)NCc1ccccc1Cl,135%
3,Clc1ccc(-c2nnn3c2nc(NC2CCCCC2)c2ccccc23)cc1,57%
4,O=c1c(S(=O)(=O)c2ccc(Cl)cc2)cn(Cc2ccc(F)cc2)c2ccc(F)cc12,130%
5,CCOc1ccccc1CNC(=O)Cn1ncn2nc(-c3cccs3)cc2c1=O,93%
6,CCC(=O)OCCCNc1nc(-c2ccc(Cl)cc2)nc2ccccc12,-2% (active)
7,O=C(c1ccccc1)N(Cc1ccco1)Cc1cccs1,82%
8,COc1ccc(Nc2oc(/C=C/c3ccccc3OC)nc2C#N)cc1,86%
9,COc1ccc(N2CCN(c3ccc(-c4nc(-c5ccccc5C)no4)cc3[N+](=O)[O-])CC2)cc1,88%
10,O=C(Nc1cccc(Cl)c1)C1CCCN(c2ncnc3c2nc2n3CCCCC2)C1 (stereo unspecified),36%
11,CC(=O)c1ccc(C(=O)N(Cc2cccnc2)c2nc3c(C)c(C)ccc3s2)cc1,-3% (active)
12,CCCCCCn1c(CNC(=O)c2ccccc2)nc2ccccc21,91%
13,COc1cccc(-c2nnc(SCC(=O)N3CCc4ccccc43)o2)c1,69%
14,CCc1ccc(OC(C)C(=O)N2CCC(c3nc4ccccc4s3)CC2)cc1 (stereo unspecified),35%
15,Cc1ccc(Cn2c(=O)n(CCc3ccccc3)c(=O)c3c(C)c(C)sc32)cc1,22% (active)
16,COc1ccc(NC(=O)c2cc3c(=O)n(Cc4cccs4)ccc3nc2C)c(OC)c1,83%
17,O=c1c2sc3ccccc3c2n(Cc2ccccc2F)c(=O)n1CCc1ccccc1,86%
18,Cc1cnc(=O)[nH]c1SCC(=O)Nc1nc2ccccc2s1,89%
19,CCCn1c(COc2cccc(C)c2)nc2ccccc21,25% (active)
20,COc1cc2ccccc2cc1C(=O)Nc1cccc(-c2nc3ccccc3o2)c1,1% (active)
21,Cc1ccccc1CN1C(=O)C(O)(CC(=O)c2cccc(Br)c2)c2ccccc21 (stereo unspecified),10% (active)
22,COc1ccc(-c2nc(CSCC(=O)NCCc3ccc(C)cc3)c(C)o2)cc1OC,72%
